This note sets out measurements from PubChem BioAssay (NCATS).

Molecules are shown by their SMILES. “And” between values parts separate entries of the source, which are not always exact repeats. Identical values can stand only once. Records with an inconclusive call do not appear. Unmarked numbers belong to inactive results. The source made the active and inactive calls. Calls come from the whole dose curve; as a rule, active = well fitted curve in the direction sought with a large enough effect; inconclusive = small, poorly fitted or top-dose-only effect, or another doubt; inactive = no such curve, though single readings can be large; an effect the other way counts as inactive or inconclusive.

Assay [1] can be described thus: qHTS of pediatric cancer cell lines to identify multiple opportunities for drug repurposing: Primary screen for U-2 OS cells (AID 1347096). Note: nearly all actives have a fitted effect of over 50% in size. Note: potency is the fitted concentration of half-maximal effect. The gist of the method:
(§1)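 Viability after 48 h compound treatment at 37C, 500-1,000 cells/well, read as ATP luminescence with CellTiter-Glo. Primary screens used 11-point (MIPE, 0.78 nM-46 µM) or 8-point (NPC, 0.59 nM-46 µM) final concentrations; follow-up screens used 11-point dilutions.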
Background: qHTS replaces the single test concentration by a dilution series.

Assay [2] can be described thus: qHTS of pediatric cancer cell lines to identify multiple opportunities for drug repurposing: Primary screen for Saos-2 cells (AID 1347097). Note: nearly all actives have a fitted effect of over 40% in size. Note: potency is the fitted concentration of half-maximal effect. In short, it runs like this:
(§2)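 Phenotypic viability qHTS, 48 h compound exposure, CellTiter-Glo luminescence read-out; multi-concentration dosing so that potency and efficacy derive directly from the primary screen's curves.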

The nature of assay [3]: qHTS of pediatric cancer cell lines to identify multiple opportunities for drug repurposing: Primary screen for SK-N-SH cells (AID 1347098). Note: nearly all actives have a fitted effect of over 65% in size. Note: potency is the fitted concentration of half-maximal effect. The gist of the method: (§3)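 Cells (500-1,000/well) rested 5 h, then received compounds for 48 h; metabolically active cells were measured by CellTiter-Glo luminescence. Final concentrations spanned up to 46 µM (MIPE, 11-point) or 0.59 nM-46 µM (NPC, 8-point) in primary screens, 11-point in follow-ups.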

Assay [4] is described as follows: qHTS of pediatric cancer cell lines to identify multiple opportunities for drug repurposing: Primary screen for LAN-5 cells (AID 1347100). Note: potency is the fitted concentration of half-maximal effect. In short, it runs like this: as §1
Assay [5] in a line: qHTS of pediatric cancer cell lines to identify multiple opportunities for drug repurposing: Primary screen for BT-12 cells (AID 1347101). Note: nearly all actives have a fitted effect of over 25% in size. Note: potency is the fitted concentration of half-maximal effect. The gist of the method:
as §3

A short description of assay [6]: qHTS of pediatric cancer cell lines to identify multiple opportunities for drug repurposing: Primary screen for Rh18 cells (AID 1347102). Note: nearly all actives have a fitted effect of over 65% in size. In short, it runs like this: as §1
Assay [7] is described as follows: qHTS of pediatric cancer cell lines to identify multiple opportunities for drug repurposing: Primary screen for OHS-50 cells (AID 1347103). Note: nearly all actives have a fitted effect of over 40% in size. Note: potency is the fitted concentration of half-maximal effect. In short, it runs like this:
as §3

The nature of assay [8]: qHTS of pediatric cancer cell lines to identify multiple opportunities for drug repurposing: Primary screen for RD cells (AID 1347104). Note: nearly all actives have a fitted effect of over 55% in size. Note: potency is the fitted concentration of half-maximal effect. In short, it runs like this: as §2
A short description of assay [9]: qHTS of pediatric cancer cell lines to identify multiple opportunities for drug repurposing: Primary screen for MG 63 (6-TG R) cells (AID 1347105). Note: nearly all actives have a fitted effect of over 50% in size. The gist of the method:
as §2

The nature of assay [10]: qHTS of pediatric cancer cell lines to identify multiple opportunities for drug repurposing: Primary screen for NB1643 cells (AID 1347099). Note: nearly all actives have a fitted effect of over 50% in size. Note: potency is the fitted concentration of half-maximal effect. The gist of the method: as §2

As for `O=C1CC[C@@]2(O)[C@H]3Cc4ccc(O)c5c4[C@@]2(CCN3CC2CC2)[C@H]1O5`, the Potency result in [1], in [2], in [3], in [4], in [5] and in assay [6] was “inactive” each time. The Potency result in [7], in [8] and in assay [9] was “inactive” in each case.
Consider `C[C@@H]1[C@@H](CC(C[C@H]2O[C@@H]3O[C@]4(C)CC[C@@H]5[C@H](C)CC[C@@H]([C@H]2C)[C@@]35OO4)C[S+](=O)([O-])c2ccc(COC(=O)N(C)C)cc2)O[C@@H]2O[C@]3(C)CC[C@H]4[C@H](C)CC[C@@H]1[C@@]24OO3` (some centres not stated), for which the Potency entry in [1] was “inactive”. Besides, the Potency in assay [2] is 118 nM (active); in [10], 1.05 µM (active); in assay [4], 662 nM (active); in assay [5], 0.344 µM (active); in assay [7], 0.306 µM (active).
For `COc1ccc(Cc2nccc3cc(OC)c(OC)cc23)cc1OC`, the Potency result in assay [1], in assay [2], in [3], in [10], in assay [6] and in assay [9] was “inactive” each time.
Regarding `NCC(O)c1ccc(O)cc1` (configuration not stated), the Potency entry in assay [1], in assay [2], in [3], in assay [10], in [4] and in [5] was “inactive” throughout. Also, the Potency entry in assay [6], in assay [7] and in assay [8] was “inactive” in each case.
As for `Oc1ccc(Cl)cc1Cc1ccccc1`, the Potency result in assay [1], in assay [10], in [5] and in [6] was “inactive” each time. Moreover, the Potency in [2] is 24.6 µM (active) and 23.7 µM (active); in [3], 35.8 µM (active) and 17.2 µM (active); in assay [7], 25.6 µM (active).
As for `CN1C(=S)CN=C(c2ccccc2)c2cc(Cl)ccc21`, the Potency result in [1], in [2], in assay [3], in assay [10], in assay [4] and in assay [5] was “inactive” each time. The Potency entry in [6], in [7] and in [8] was “inactive” each time.
For the molecule `CC1=C2C[C@@H]3[C@@H](CC=C4C[C@@H](O)CC[C@@]43C)[C@@H]2CC[C@]12O[C@H]1C[C@H](C)CN[C@H]1[C@H]2C`, the Potency result in assay [1], in assay [2], in assay [10], in assay [4] and in assay [8] was “inactive” each time. Moreover, the Potency in assay [3] is 6.07 µM (active); in assay [7] it was 30.6 µM (active).
For the molecule `CC(C)CC(N(C)C)C1(c2ccc(Cl)cc2)CCC1` (configuration not stated), the Potency result in assay [1], in assay [2], in assay [3], in assay [10], in [4] and in assay [5] was “inactive” throughout. In addition, the Potency result in assay [6], in assay [7] and in assay [8] was “inactive” in each case.
In the case of `c1ccc2c(c1)OCC(C1=NCCN1)O2` (configuration not stated), the Potency result in assay [1] was “inactive”. Besides, the Potency was 23700 nM (active) in assay [2]; 13.7 µM (active) in [3]; 23.7 µM (active) in assay [10]; 26600 nM (active) in [4]; 19.5 µM (active) in assay [5]; 21.1 µM (active) in [8].
Take `COc1ccc2c(c1OC)CN1CCc3cc4c(cc3C1C2)OCO4` (configuration not stated): the Potency result in [1], in [2], in assay [3], in assay [10], in [8] and in assay [9] was “inactive” throughout. The Potency was 15.5 µM (active) in assay [5] and 17.4 µM (active) in assay [7].
In the case of `Fc1ccc(C(OCCN2CCN(CCCc3ccccc3)CC2)c2ccc(F)cc2)cc1`, the Potency in [1] was 23.5 µM (active); in assay [2], 14.8 µM (active) and 15 µM (active); in assay [3], 9.7 µM (active); in assay [10] it was 13.2 µM (active); in assay [4] it was 16.6 µM (active) and 8.41 µM (active); in [5], 21.7 µM (active) and 24.6 µM (active). In addition, the Potency in assay [7] was 10.9 µM (active) and 15.5 µM (active); in [8] it was 26.4 µM (active) and 23.7 µM (active).
Consider `CN(C)CCc1ccc(O)cc1`, for which the Potency entry in assay [1], in assay [2], in [3], in assay [10], in [4] and in assay [5] was “inactive” each time. Moreover, the Potency result in assay [6], in assay [7], in [8] and in assay [9] was “inactive” in each case.
Consider `CC(C)(C)NCC(O)c1cc(Cl)c(N)c(Cl)c1` (configuration not stated), for which the Potency entry in assay [1], in [2], in assay [3], in assay [10], in assay [4] and in assay [5] was “inactive” in each case. In addition, the Potency entry in assay [6], in assay [7] and in assay [8] was “inactive” each time.
In the case of `CC(=O)[C@H]1CC[C@H]2[C@@H]3CC[C@H]4C[C@H](O)CC[C@]4(C)[C@H]3C(=O)C[C@]12C`, the Potency result in assay [1], in [2], in assay [3], in assay [10], in assay [4] and in assay [5] was “inactive” in each case. For the same molecule, the Potency entry in assay [6], in assay [8] and in assay [9] was “inactive” throughout.
For the molecule `Cc1cccc(C)c1NC1=NCCCS1`, the Potency result in assay [1], in [2], in assay [3], in [4], in assay [5] and in [7] was “inactive” each time. Moreover, the Potency entry in assay [8] and in [9] was “inactive” each time.
As to `Clc1cccc(N2CCNCC2)c1`, the Potency entry in assay [1], in assay [2], in assay [3], in assay [10], in assay [4] and in [5] was “inactive” each time. The Potency result in assay [6], in assay [8] and in assay [9] was “inactive” in each case.
Turning to `CCN(CC)CCOC(=O)C(O)(c1ccccc1)c1ccccc1`, the Potency entry in [1], in assay [2], in assay [3], in [10], in assay [4] and in [5] was “inactive” throughout. The Potency entry in assay [7], in assay [8] and in assay [9] was “inactive” in each case.
In the case of `O=P1(NCCCl)OCCCN1CCCl` (configuration not stated), the Potency entry in assay [1], in assay [2], in assay [3], in assay [10], in assay [4] and in assay [5] was “inactive” each time. Also, the Potency entry in assay [6], in [7] and in assay [8] was “inactive” in each case.
In the case of `CC(C)NCC(O)c1ccccc1Cl` (configuration not stated), the Potency entry in assay [1], in assay [2], in [3], in assay [10], in [4] and in [5] was “inactive” in each case. For the same molecule, the Potency result in assay [6], in assay [7], in assay [8] and in assay [9] was “inactive” each time.
For the molecule `COC[C@@H](NC(C)=O)C(=O)NCc1ccccc1`, the Potency result in [1], in [2], in assay [3], in assay [4], in assay [5] and in assay [6] was “inactive” each time. In addition, the Potency result in assay [7], in assay [8] and in [9] was “inactive” each time.
As to `Cc1ccc(-c2nc3ccc(C)cn3c2CC(=O)N(C)C)cc1`, the Potency entry in assay [1], in assay [2], in assay [3], in assay [10], in assay [4] and in assay [5] was “inactive” each time. In addition, the Potency entry in [6], in [7], in assay [8] and in assay [9] was “inactive” throughout.
